Experimental data as given in PubChem BioAssay AID1476 (National Center for Advancing Translational Sciences (NCATS), 2009).
About 4,500 (2.2%) of roughly 200,000 compounds were called active. Not shown: some 12% with an inconclusive outcome. Only a selection was taken, and actives are over-represented in it overall. Unmarked numbers belong to inactive results. Calls come from the whole dose curve; as a rule, active = well fitted inhibition curve with a large enough effect; inconclusive = small, poorly fitted or top-dose-only effect, or effect the other way; inactive = flat fitted curve, though single readings scatter.

target: Cruzipain (Trypanosoma cruzi) (UniProt P25779); test: qHTS Assay for Promiscuous and Specific Inhibitors of Cruzain (without detergent); settings: purified cruzain, Z-FR-AMC fluorescence, no detergent; note: nearly all actives have a fitted effect of over 40% in size
Method: Cruzain is a cysteine protease from the tropical parasite Trypanosoma cruzi. Dual qHTS experiment was performed against the NCGC compound collection in order to 1) identify novel inhibitors of the enzyme and 2) profile the compound collection for promiscuous inhibitors operating via colloidal aggregation (by performing detergent-free and detergent-containing comparison screens). Cruzain was assayed by the use of fluorogenic coumarin-based substrate Z-FR-AMC: proteolytic cleavage releases AMC, whose fluorescence is measured at 360 nm excitation and 450 nm emission. Purified cruzain was supplied by the labs of Prof. James McKerrow and Brian Shoichet, UC San Francisco.
This assay had 0.00005% Triton X-100 concentration. See also releated assay "qHTS Assay for Promiscuous and Specific Inhibitors of Cruzain (with detergent)" with 0.01% Triton X-100.
See following references for additional details:
Assay Provider: Shoichet, Brian; University of California, San Fancisco
Screening Center PI: Austin, C.P.
Screening Center: NIH Chemical Genomics Center [NCGC]
Buffer: 100 mM Sodium Acetate, pH 5.5, 5 mM DTT, Triton X-100 concentration: 0.01%.
Buffer in columns 3 and 4 as negative control (no enzyme).
Substrate solution: 2 uM final concentration of Z-FR-AMC (catalog number I-1160, Bachem) dispensed throughout the plate.
Enzyme: 1.5 nM Cruzain final concentration in columns 1, 2, 5-48. Column 1 is neutral (100% activity). Column 2 contained titration of covalent inhibitor K11777, starting concentration 1 mM, then 1:2 dilution in duplicate).
Three uL of enzyme or buffer were dispensed to 1536-well Greiner black solid bottom plates. Compounds and controls (23 nL) were transferred via Kalypsys PinTool. The plates were incubated for 15 min at room temperature, and then 1 uL of substrate solution was added to start the reaction. The plates were immediately transferred to and read 4 times every 30 seconds for 2 min on ViewLux High-throughput CCD imager (Perkin-Elmer) using 360 nm excitation and 450 nm emission fluorescence protocol. The fluorescence intensity difference between the third and the first time points (time lapse of 60 seconds) was used to compute reaction progress.
Potency is the fitted concentration of half-maximal effect.

Chain of Cruzipain (Trypanosoma cruzi) (P25779 123-467 limits assumed): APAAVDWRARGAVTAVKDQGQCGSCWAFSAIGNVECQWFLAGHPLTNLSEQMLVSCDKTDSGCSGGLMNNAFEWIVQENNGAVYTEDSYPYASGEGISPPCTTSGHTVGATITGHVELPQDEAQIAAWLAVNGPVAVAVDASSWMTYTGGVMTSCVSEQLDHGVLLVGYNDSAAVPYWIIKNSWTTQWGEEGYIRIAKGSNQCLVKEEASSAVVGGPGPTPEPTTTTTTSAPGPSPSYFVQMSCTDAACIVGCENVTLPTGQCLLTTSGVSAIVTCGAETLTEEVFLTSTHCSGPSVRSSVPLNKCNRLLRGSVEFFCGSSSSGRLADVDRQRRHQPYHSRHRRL

SMILES | max response, negative = inhibition [%] | Potency
COC(=O)CSc1nc(C2CC2)nc2ccccc12 | -5.14 | –
Cc1onc(-c2ccc(F)cc2F)c1C(=O)Nc1cccc(C(F)(F)F)c1 | -6.18 | –
CC(=O)c1cccc(NC(=O)c2nc(-c3ccccc3)n(-c3cccc(C)c3)n2)c1 | -26.5 | –
COc1ccc(CCNc2nc(-c3ccc(Cl)cc3)cc(C(F)(F)F)n2)cc1OC | -3.01 | –
Cc1cc(F)ccc1NC1(c2ccccc2)C(=O)c2ccccc2C1=O | -5.27 | –
COc1ccc(Nc2nc(-c3ccccc3)cs2)cc1 | -15.9 | –
CN(C(=O)CSc1nc(C2CC2)nc2ccccc12)c1nc(-c2ccccc2)cs1 | – | 3.16 µM (active)
CCOC(=O)c1[nH]c(C)c(CCC(=O)N2CCN(c3ccccc3)CC2)c1C | 6.86 | –
COC(=O)c1ccc(CSc2ccccc2C)o1 | -6.13 | –
O=C(CSc1nc2ccccc2nc1Cc1ccccc1)N1CCCCC1 | -0.222 | –
COc1ccc(NC(=O)Cn2c(=O)n(Cc3ccco3)c(=O)c3ccccc32)cc1 | -4.83 | –
O=C(CN1CCc2ccccc21)NC(c1ccccc1)c1ccccc1 | – | 25.1 µM (active)
COC(=O)c1sccc1N/N=C(\C)c1ccc(F)c(Cl)c1 | – | 20 µM (active)
C=C1c2cc(CC)ccc2NC(=O)N1c1ccc(C)cc1 | -5.5 | –
O=C(CSCc1cnn(-c2ccccc2)c1-n1cccc1)NCc1ccc(Cl)cc1 | 5.64 | –
CCc1ccc(-c2cc(C(=O)NCc3ccco3)c3ccccc3n2)s1 | -8.4 | –
COc1cc(OC)c(NC(=O)c2c3c(nn2C)-c2ccccc2SC3)cc1Cl | -6.8 | –
CCCc1nc(NCc2ccc3c(c2)OCO3)c2nnn(Cc3ccccc3Cl)c2n1 | – | 7.94 µM (active)
CCOC(=O)c1ccc(-c2ccc(/C=C(\C#N)C(=O)Nc3ccc(C)cc3)o2)cc1 | -9.9 | –
COCCNC(=O)CSc1c(C)cnc2c1c(=O)n(C)c(=O)n2C | 7.18 | –
COc1ccccc1OCCNc1cc(N2CCOCC2)ccc1[N+](=O)[O-] | 26.2 | –
Cc1cc(C(=O)OCC(=O)Nc2nnc(C(C)C)s2)c2ccccc2n1 | -3.17 | –
C=CC(=O)c1ccc2ccccc2c1 | – | 2.51 µM (active)
O=C(Nc1ccccc1)c1nnsc1S(=O)(=O)c1ccc(Cl)cc1 | -8.46 | –
COC(=O)C(C)N(C#N)c1nc(C)nc(C)n1 (stereo unspecified) | 1.82 | –
N#Cc1nc(N)nc(N(c2ccccc2)c2ccccc2)n1 | – | 1.58 µM (active)
